Active and inactive are the calls of the source. Unless noted, no rule for the calls is given here.
Columns and labels:
[1] = resazurin metabolic signal in HepG2 cells – cell-based, resazurin fluorescence, 24 h, PK04 Diversity Set, profiling panel (AID 1172); conditions: HepG2 viability, higher = more signal
[2] = budding yeast growth changes without added modifier – OD600, strain BY4716, 24 h, basal condition, primary screen (AID 1173); conditions: S. cerevisiae BY4716 growth, OD600, 24 h; higher = more signal, called active from +8 up or from −8 down
[3] = viability profiling in MM1S myeloma cells – cell-based, resazurin fluorescence, basal, 24 h, PK04 Diversity Set, profiling panel (AID 1174); conditions: higher = more signal, called active from +8 up or from −8 down;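 also: MM1S multiple myeloma cell line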
[4] = biological target: Dihydroorotate dehydrogenase (quinone), mitochondrial (Plasmodium falciparum (isolate 3D7)) (UniProt Q08210); assay: inhibition of P. falciparum DHODH – biochemical, C-terminal His tag, absorbance 600 nm, primary screen (AID 1175); conditions: PfDHODH enzyme, DCIP absorbance 600 nm; higher = more signal, called active from +8 up or from −8 down;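 also: recombinant parasite enzyme with a five histidine tag at its C terminus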
[5] = inhibition of PAO1 biofilm formation – strain PAO1, LB-PBS medium, absorbance 600 nm, primary screen (AID 1176); conditions: P. aeruginosa PAO1 growth/biofilm, A600, 12 h; higher = more signal
[6] = growth modulation of vineyard yeast isolate – strain RM11-1a, OD600, basal, 24 h, primary screen (AID 1177);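 also: cultures grown under basal conditions with no added stressor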; conditions: S. cerevisiae RM11-1a growth, OD600, 24 h; higher = more signal, called active from +8 up or from −8 down
[7] = growth of efflux-deficient E. coli DRC39 – strain DRC39, OD650, 24 h, E. coli filamentation inducers, primary screen (AID 1178);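 also: growth measured as culture turbidity by optical density at 650 nm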; conditions: E. coli DRC39 acrAB, higher = more signal, called active from +8 up or from −8 down
[8] = growth of efflux-deficient E. coli DRC39 – strain DRC39, OD650, 48 h, E. coli filamentation inducers, primary screen (AID 1179);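 also: screen aims at cell division blockers that make cells filament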; conditions: E. coli DRC39 delta-acrAB growth, higher = more signal, called active from +8 up or from −8 down
[9] = viability profiling in RPMI8226 myeloma cells – cell-based, resazurin fluorescence, basal, 24 h, PK04 Diversity Set, profiling panel (AID 1180); conditions: higher = more signal;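 also: RPMI8826 multiple myeloma cell line at 5000 cells per well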
[10] = biological target: E3 ubiquitin-protein ligase XIAP (Homo sapiens) (UniProt P98170); assay: small molecules binding XIAP protein – biophysical, small-molecule microarray, fluorescence 635 nm, primary screen (AID 1181); conditions: higher = more signal;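 also: score merges 667 nm emission and signal to noise over triplicate slides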
[11] = test system: XIP peptide (Xip251-270) binding; assay: XIP fragment 251-270 binding compounds – biochemical, small-molecule microarray, fluorescence 635/667 nm, 0.1 µg/mL protein, primary screen (AID 1182); conditions: fluorescent protein binding, 635 nm, higher = more signal, called active from +8 up or from −8 down
[12] = test system: XIP peptide (Xip251-270); assay: compounds binding XIP fragment 251-270 – biochemical, small-molecule microarray, fluorescence 635/667 nm, 0.5 µg/mL protein, primary screen (AID 1183); conditions: fluorescence 635 nm, higher = more signal
[13] = blood-stage malaria parasite viability loss – strain 3D7, DAPI fluorescence, 100 nL, primary screen (AID 1184);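 also: parasites grown inside human red blood cells in medium with human serum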; conditions: P. falciparum 3D7 growth, 3 d, higher = more signal
[14] = biological target: Homeobox protein Hox-A13 (Mus musculus) (UniProt Q62424); assay: disruptors of Hoxa13 oligonucleotide interaction – biochemical, fluorescence polarization, labeled oligonucleotide, primary screen (AID 1185); conditions: Hoxa13:DNA binding, 15 min, higher = more signal, called active from +8 up or from −8 down
[15] = blockers of DNA damage checkpoint Chk1 activation – imaging, HeLa, hydroxyurea, phospho-Chk1 antibody, percent positive cells, primary screen (AID 1186); conditions: hydroxyurea-induced phospho-Chk1 immunofluorescence imaging, higher = more signal
[16] = blockers of DNA damage checkpoint Chk1 activation – imaging, HeLa, hydroxyurea, phospho-Chk1 nuclear intensity, primary screen (AID 1187); conditions: hydroxyurea-induced phospho-Chk1 immunofluorescence imaging, higher = more signal

Dihydroorotate dehydrogenase (quinone), mitochondrial (Plasmodium falciparum (isolate 3D7)), sequence (Q08210 whole entry, looked up): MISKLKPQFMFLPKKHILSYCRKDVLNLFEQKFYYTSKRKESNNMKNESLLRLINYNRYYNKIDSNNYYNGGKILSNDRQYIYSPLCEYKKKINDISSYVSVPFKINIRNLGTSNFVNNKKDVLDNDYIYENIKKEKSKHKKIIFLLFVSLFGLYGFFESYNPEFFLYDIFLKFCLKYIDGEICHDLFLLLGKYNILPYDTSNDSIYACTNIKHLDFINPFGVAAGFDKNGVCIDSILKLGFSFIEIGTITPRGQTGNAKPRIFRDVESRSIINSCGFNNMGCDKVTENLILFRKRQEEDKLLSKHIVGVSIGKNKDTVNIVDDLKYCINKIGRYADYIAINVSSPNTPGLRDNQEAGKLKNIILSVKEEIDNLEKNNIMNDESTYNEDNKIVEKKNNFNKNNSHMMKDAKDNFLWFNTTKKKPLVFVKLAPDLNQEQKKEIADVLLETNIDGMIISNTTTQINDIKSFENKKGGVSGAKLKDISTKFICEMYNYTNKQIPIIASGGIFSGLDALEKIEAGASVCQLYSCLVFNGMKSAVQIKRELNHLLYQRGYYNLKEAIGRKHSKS
E3 ubiquitin-protein ligase XIAP (Homo sapiens), sequence (P98170 whole entry, looked up, the tested form may be a part): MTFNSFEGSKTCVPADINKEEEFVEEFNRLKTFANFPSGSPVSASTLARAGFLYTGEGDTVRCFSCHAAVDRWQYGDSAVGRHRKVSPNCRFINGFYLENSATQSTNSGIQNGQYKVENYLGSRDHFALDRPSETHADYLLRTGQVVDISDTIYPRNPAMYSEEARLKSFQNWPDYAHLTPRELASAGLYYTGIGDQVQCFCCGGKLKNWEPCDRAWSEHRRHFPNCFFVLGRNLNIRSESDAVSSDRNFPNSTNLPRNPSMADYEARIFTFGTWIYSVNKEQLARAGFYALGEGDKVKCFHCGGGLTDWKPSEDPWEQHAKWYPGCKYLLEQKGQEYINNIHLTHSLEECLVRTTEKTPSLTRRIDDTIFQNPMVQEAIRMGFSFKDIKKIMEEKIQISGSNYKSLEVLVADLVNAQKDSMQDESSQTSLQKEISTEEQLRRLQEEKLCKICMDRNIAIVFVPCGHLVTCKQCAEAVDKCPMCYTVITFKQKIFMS
Homeobox protein Hox-A13 (Mus musculus), sequence (Q62424 whole entry, looked up): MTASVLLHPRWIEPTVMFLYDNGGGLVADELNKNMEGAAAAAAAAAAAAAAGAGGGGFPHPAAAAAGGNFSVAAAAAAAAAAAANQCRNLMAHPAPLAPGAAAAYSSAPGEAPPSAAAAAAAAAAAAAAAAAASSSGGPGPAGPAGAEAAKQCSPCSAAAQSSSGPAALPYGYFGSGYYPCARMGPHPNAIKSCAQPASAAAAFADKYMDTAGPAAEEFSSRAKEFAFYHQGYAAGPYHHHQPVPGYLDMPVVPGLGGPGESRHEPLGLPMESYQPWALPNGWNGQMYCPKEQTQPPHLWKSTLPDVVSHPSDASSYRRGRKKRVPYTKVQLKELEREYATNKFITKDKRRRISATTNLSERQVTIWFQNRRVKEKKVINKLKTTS

CC(C)C(=C=CC[C@H](O)c1ccc(OCCO)cc1)C[C@H](O)c1cc(Cl)cc(Cl)c1O
z-score [1]: 0.918 | z-score [2]: -5.12 (inactive) | z-score [3]: -1.31 (inactive) | composite z-score [4]: -2.84 (inactive) | z-score [5]: -0.21 (inactive) | z-score [6]: -0.2 (inactive) | z-score [7]: 1.14 (inactive) | z-score [8]: 0.476 (inactive) | z-score [9]: -0.576 | composite z-score [10]: 0.0338 | composite z-score [11]: 0.263 (inactive) | composite z-score [12]: 0.746 | z-score [13]: -2.74 | z-score [14]: -1.35 (inactive) | z-score [15]: -0.289 (inactive) | z-score [16]: 0.18 (inactive)

C=C(CCCC)C(=O)CC[C@@H](OC(=O)c1cccnc1)c1ccccc1OCCO
z-score [1]: 0.0748 | z-score [2]: -3.02 (inactive) | z-score [3]: -1.22 (inactive) | composite z-score [4]: -2.63 (inactive) | z-score [5]: -0.153 (inactive) | z-score [6]: 0.231 (inactive) | z-score [7]: 0.604 (inactive) | z-score [8]: 0.448 (inactive) | z-score [9]: -2.39 | composite z-score [10]: 0.0325 | composite z-score [11]: -0.451 (inactive) | composite z-score [12]: -0.0138 | z-score [13]: -3.08 | z-score [14]: -3.61 (inactive) | z-score [15]: -0.383 (inactive) | z-score [16]: -0.227 (inactive)

O=C1O[C@@H](c2ccccc2)[C@@H](c2ccccc2)N2[C@@H](c3ccc(O)cc3)[C@]3(C(=O)Nc4ccc(C#CCCO)cc43)[C@@H](C(=O)NC[C@H](O)c3ccccc3)[C@H]12
z-score [1]: 1.29 | z-score [2]: -0.169 (inactive) | z-score [3]: 0.214 (inactive) | composite z-score [4]: 0.129 (inactive) | z-score [5]: -0.192 (inactive) | z-score [6]: 0.376 (inactive) | z-score [7]: 0.6 (inactive) | z-score [8]: 0.242 (inactive) | z-score [9]: 1.33 | composite z-score [10]: 0.363 | composite z-score [11]: 0.437 (inactive) | composite z-score [12]: 0.478 | z-score [13]: -0.656 | z-score [14]: -5 (inactive) | z-score [15]: -0.101 (inactive) | z-score [16]: -0.46 (inactive)

COCCOC(=O)N1C(=O)[C@@]2(c3ccccc31)[C@H](c1ccc(OCCO)cc1)N1[C@H](c3ccccc3)[C@H](c3ccccc3)OC(=O)[C@H]1[C@@H]2C(=O)Nc1nc2ccccc2s1
z-score [1]: 0.269 | z-score [2]: 1.29 (inactive) | z-score [3]: -0.657 (inactive) | composite z-score [4]: -0.383 (inactive) | z-score [5]: 2 (inactive) | z-score [6]: 1.11 (inactive) | z-score [7]: -0.176 (inactive) | z-score [8]: -0.524 (inactive) | z-score [9]: 0.0486 | composite z-score [10]: 0.259 | composite z-score [11]: 1.72 (inactive) | composite z-score [12]: 0.745 | z-score [13]: -0.365 | z-score [14]: 0.0267 (inactive) | z-score [15]: -0.0021 (inactive) | z-score [16]: -0.178 (inactive)

COc1ccc([Si](C)(C)[C@H]2[C@H](CCO)O[C@@]3(C(=O)N(Cc4cccc(N5CCCCC5=O)c4)c4ccccc43)[C@@H]2C)cc1
z-score [1]: -4.02 | z-score [2]: -0.732 (inactive) | z-score [3]: -7.24 (inactive) | composite z-score [4]: -2.94 (inactive) | z-score [5]: 0.969 (inactive) | z-score [6]: 4.44 (inactive) | z-score [7]: 1.83 (inactive) | z-score [8]: 1.26 (inactive) | z-score [9]: -4.57 | composite z-score [10]: -0.031 | composite z-score [11]: 1.41 (inactive) | composite z-score [12]: 0.589 | z-score [13]: -2.7 | z-score [14]: -5.06 (inactive) | z-score [15]: -1.36 (inactive) | z-score [16]: -0.572 (inactive)

C=CCNC(=O)[C@H]1[C@@H]2C(=O)O[C@@H](c3ccccc3)[C@@H](c3ccccc3)N2[C@@H](c2ccccc2OCCO)[C@]12C(=O)N(C(=O)OCCOC)c1ccc(C#CC3=CCCCC3)cc12
z-score [1]: -1.22 | z-score [2]: 1.22 (inactive) | z-score [3]: -5.62 (inactive) | composite z-score [4]: 1.09 (inactive) | z-score [5]: 1.37 (inactive) | z-score [6]: 2.81 (inactive) | z-score [7]: -0.29 (inactive) | z-score [8]: 0.286 (inactive) | z-score [9]: -4.42 | composite z-score [10]: 0.106 | composite z-score [11]: 0.234 (inactive) | composite z-score [12]: 0.719 | z-score [13]: -2.12 | z-score [14]: 0.724 (inactive) | z-score [15]: 0.557 (inactive) | z-score [16]: 1.47 (inactive)

CCOC(=O)[C@@H]1[C@@H]2C(=O)N(CC)C(=O)[C@@H]2C[C@@H]1Sc1ccccc1
z-score [1]: 0.0632 | z-score [2]: -0.325 (inactive) | z-score [3]: -0.33 (inactive) | composite z-score [4]: 0.917 (inactive) | z-score [5]: 0.257 (inactive) | z-score [6]: 0.866 (inactive) | z-score [7]: -0.638 (inactive) | z-score [8]: -0.894 (inactive) | z-score [9]: -0.458 | composite z-score [10]: -0.127 | composite z-score [11]: -0.266 (inactive) | composite z-score [12]: 0.313 | z-score [13]: -0.555 | z-score [14]: -4.73 (inactive) | z-score [15]: 0.899 (inactive) | z-score [16]: 0.647 (inactive)

O=C1c2ccccc2[C@](Cc2ccccc2I)(C(=O)NCCN2CCOCC2)[C@H](c2ccc(CO)cc2)N1Cc1ccccc1
z-score [1]: -0.462 | z-score [2]: -0.915 (inactive) | z-score [3]: 0.068 (inactive) | composite z-score [4]: 0.215 (inactive) | z-score [5]: 0.186 (inactive) | z-score [6]: 0.233 (inactive) | z-score [7]: -0.256 (inactive) | z-score [8]: -0.0438 (inactive) | z-score [9]: -0.713 | composite z-score [10]: 0.0904 | composite z-score [11]: 0.198 (inactive) | composite z-score [12]: 0.67 | z-score [13]: -0.74 | z-score [14]: -5.76 (inactive) | z-score [15]: -0.0525 (inactive) | z-score [16]: -0.321 (inactive)

C=CCN1C(=O)[C@@]2(O[C@@H](CCO)[C@H]([Si](C)(C)c3ccc(OC)cc3)[C@H]2C)c2cc(N3C(=O)c4ccccc4Oc4ccccc43)ccc21
z-score [1]: -6.08 | z-score [2]: -0.0065 (inactive) | z-score [3]: -8.62 (active) | composite z-score [4]: 0.614 (inactive) | z-score [5]: 1.95 (inactive) | z-score [6]: 3.35 (inactive) | z-score [7]: 2.24 (inactive) | z-score [8]: 1.9 (inactive) | z-score [9]: -6.24 | composite z-score [10]: -0.172 | composite z-score [11]: 0.227 (inactive) | composite z-score [12]: 0.536 | z-score [13]: -2.52 | z-score [14]: -4.25 (inactive) | z-score [15]: -0.948 (inactive) | z-score [16]: -0.004 (inactive)
